An excerpt weighted towards active compounds, which were near 8% of everything screened.
SW480 rerep: DNA re-replication induction in SW480 cells | SW480 DNA re-replication, Hoechst DNA content imaging, 48 h | Potency, µM (top dose mostly 46.1 µM), inactives show at the top dose re-replication activation, actives largely listed as activators | 340,000 tested, 1.8% active | AID 624297; also: % of control where 0% means no effect; nearly all actives have a fitted effect of over 55% in size
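Image-based DNA-content assay: after two days of treatment, nuclei were labelled with the DNA dye Hoechst and imaged, and hits were compounds raising the count of nuclei showing high fluorescence intensity.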
HT1080NT lethal: kills 2HG-producing HT-1080-NT fibrosarcoma cells; 360,000 tested, 1.6% active; Potency, µM (top dose mostly 46.1 µM), inactives show at the highest dose activity, negative = less viability, usual class: cytotoxic; HT-1080-NT fibrosarcoma viability, CellTiter-Glo ATP luminescence, 48 h;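 also: NT is the 2HG producing partner of a matched IDH1 knockdown line; 0% = DMSO-treated cells and -100% = media-only wells without cells; nearly all actives have a fitted effect of over 55% in size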
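HT-1080-NT fibrosarcoma cells (2HG-overproducing), 750 cells/well in RPMI with 5% FBS, dosed after 2 h and incubated 48 h at 37C. CellTiter-Glo luminescence normalized to DMSO and no-cell wells; concentration-response curves fitted and classed.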
KB-V1 cytotox: KB-V1 MDR subline cytotoxicity | KB-V1 MDR cells viability, CellTiter-Glo, 72 h | Potency, µM (doses to about 46.1 µM), actives largely listed as cytotoxic | 400,000 tested, 3.4% active | AID 1347076; also: % is scaled to controls: 0 for no effect and ±100 for the full control effect; nearly all actives have a fitted effect of over 60% in size
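Cytotoxicity toward P-gp-expressing KB-V1 cells was determined as loss of CellTiter-Glo luminescence after 72 h at 37 degrees C. Compounds were tested in quantitative HTS format across a concentration range, with curves fitted to normalized data.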
MCF10A rereplic: DNA re-replication induction in MCF 10a cells. MCF 10A DNA re-replication, Hoechst nuclear intensity, 48 h. Potency, µM (top dose mostly 46.1 µM), inactives show at the highest dose activity, positive = re-replication, hits mostly activators. 350,000 tested, 2.9% active; also: % of control where 0% means no effect; nearly all actives have a fitted effect of over 50% in size
HT1080 IDH1KD tx: HT-1080 IDH1 knockdown cell toxicity (counter line). HT-1080 IDH1 knockdown viability, ATP luminescence, 48 h. Potency, µM (doses to about 46.1 µM), for the others: top-dose activity, negative = toxicity, usual class: cytotoxic. 360,000 tested, 2% active. AID 686971;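 also: 0% = DMSO wells and -100% = cell-free medium wells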
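Cytotoxicity counter-line: IDH1KD HT-1080, 48 h, CellTiter-Glo. Curves classed by r2, magnitude and activity.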
KB-3-1 cytotox: kills parental KB-3-1 adenocarcinoma cells. Potency, µM (titrated, usually from 46.1 µM), most hits filed as cytotoxic. KB-3-1 viability, CellTiter-Glo ATP luminescence, 72 h. 400,000 tested, 1.4% active; also: % is scaled to controls: 0 for no effect and ±100 for the full control effect; nearly all actives have a fitted effect of over 60% in size
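Cytotoxicity in the drug-sensitive parental line KB-3-1 was scored as loss of CellTiter-Glo luminescence following 72 h incubation with compound. Values come from curve fitting of normalized concentration-response data.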
Starred values were filed as active, the others as inactive; i = inactive; ? = inconclusive; . = not tested or not shown; [ ] = another dose, or the depositor's remark. Calls follow the shape of the dose curve; as a rule, active = well fitted curve in the direction sought with a large enough effect; inconclusive = small, poorly fitted or top-dose-only effect, or another doubt; inactive = no such curve, though single readings can be large; an effect the other way counts as inactive or inconclusive. Potency is read from the fitted curve at half-maximal effect.

SMILES	SW480 rerep	HT1080NT lethal	KB-V1 cytotox	MCF10A rereplic	HT1080 IDH1KD tx	KB-3-1 cytotox
COc1cc(/C=C2\SC(N)=NC2=O)cc(Cl)c1O	-3%	-2%	i	0%	-12%	i
Clc1cccc(CNc2ncnc3nc[nH]c23)c1	.	.	i	.	.	i
CSc1ccc(CCNC(=O)c2ccc(-c3nc(COc4ccccc4)c(C)o3)cc2)cc1	.	.	i	.	.	i
CCNC(=O)c1ccccc1NC(=O)c1cccc(S(=O)(=O)N2CCC(C)CC2)c1	2%	-1%	16µM*	9%	-17%	i
C[C@@H]1CN([C@H](C)CO)C(=O)c2c(c3ccccc3n2C)-c2ccccc2CO[C@H]1CN(C)Cc1ccc(C(F)(F)F)cc1	.	?	i	.	18µM*	?
Cn1c(=O)c(C(=O)NNC(=O)c2cccc(Cl)c2)c(O)c2ccccc21	9.2µM*	6.5µM*	?	7.3µM*	9.2µM*	i
COc1cc(/C=N/NC(=O)c2cc(-c3c(C)nn(-c4ccccc4)c3C)n[nH]2)ccc1O	?	-9%	i	21%	-14%	i
COc1ccc(-c2nc3ccccc3o2)cc1NC(=O)COc1ccc(C)cc1	.	.	i	.	.	i
COc1ccc(-c2nn(-c3cccc([N+](=O)[O-])c3)c3c2cnc2cc4c(cc23)OCO4)cc1	.	.	i	.	.	i
CCOc1ccccc1NC(=O)CSc1c(C)cnc2c1c(=O)n(C)c(=O)n2C	.	.	i	.	.	i
Clc1ccc(OCc2nnc3n2N=C(c2ccc4c(c2)OCCO4)CS3)c(Cl)c1	?	10µM*	?	7%	8.9µM*	?
Cc1cc2cc(CN(Cc3cccs3)S(=O)(=O)c3ccc4c(c3)OCCO4)c(=O)[nH]c2cc1C	-5%	9%	i	-7%	10%	i
N=c1n(CCN2CCCCC2)c2ccccc2n1CC(O)c1ccc(Cl)c(Cl)c1 (configuration not stated)	-2%	11µM*	21µM*	?	13µM*	?
O=C(Nc1nc2ccccc2[nH]1)c1ccc(Cl)c(S(=O)(=O)N2CCCC2)c1	?	-19%	15µM*	?	-26%	?
CCOc1ccc(S(=O)(=O)NCCC(=O)N2CC=C(c3ccccc3)CC2)cc1	-22%	-1%[9.24 µM]	?	?	-4%	13µM*
O=c1[nH]c(Nc2nc3ccccc3o2)nc2c1CCCC2	3%	2.2µM*	?	-30%	4µM*	i
COc1ccccc1OCC(=O)N(Cc1nc(-c2ccccc2)no1)C(C)C	?	-6%	?	2%	-1%	i
Cc1ccc(S(=O)(=O)N2C[C@H]3N(C(=O)OC(C)C)N(C(=O)OC(C)C)C[C@H](OC(=O)NCC4CCCCC4)[C@@]3(O)C2)cc1	.	21µM*	?	.	?	?
CCC(=O)N1c2ccccc2CC1C(=O)NCc1ccccc1Cl (configuration not stated)	.	.	i	.	.	i
C=CCc1ccc(OCC(O)CN2CCN(c3ccccc3OC)CC2)c(OC)c1 (configuration not stated)	?	-12%	i	23%	-23%	i
N#CCSc1nnc(COc2ccccc2)n1-c1ccccc1	-1%	15%	23µM*	17%	5%	i
Cc1nnc(SC(C)C(=O)NC2CCCCC2)s1 (configuration not stated)	-26%	-3%	i	0%	9%	i
C=C(C)COc1ccc(-c2ncncc2-c2ccc(Cl)cc2)c(O)c1	-4%	-12%	i	15µM*	-15%	i
CCN(c1cccc(C)c1)S(=O)(=O)c1cnc[nH]1	1%	7%	i	21µM*	-4%	i
C=CC(=O)Oc1ccc(N2Cc3ccccc3C2=O)cc1	12µM*	1%	i	?	-6%	i
SMILES	SW480 rerep	HT1080NT lethal	KB-V1 cytotox	MCF10A rereplic	HT1080 IDH1KD tx	KB-3-1 cytotox
Cc1cc(Cl)ccc1OCC(=O)Nc1ccccc1CO	1%[9.22 µM]	-3%	?	32%	-10%	i
O=C(NCc1ccc(Cl)cc1)c1ccc2oc(=O)n(Cc3ccccc3)c2c1	.	.	?	.	.	i
COc1ccc(-c2noc(CSc3nnc(-c4ccncc4)n3-c3cccc(C)c3)n2)cc1OC	.	.	i	.	.	i
CCOC(=O)CSc1nc(-c2ccccn2)ncc1OC	0%	7%	?	?	8%	i
N#Cc1c(-c2ccc3c(c2)OCO3)cc[nH]c1=O	-18%	8%	?	17%	-1%	?
CC(C)CN(CC(C)C)c1ccc(/C=C/c2ccnc3ccccc23)cc1	.	.	i	.	.	i
CCCCN(C)S(=O)(=O)c1ccc(NC2=NS(=O)(=O)c3ccccc32)cc1	.	.	i	.	.	i
CCOC(=O)C1CCCN(C(=O)CNS(=O)(=O)c2ccc(Br)s2)C1 (configuration not stated)	1%	7%	21µM*	-3%	-6%	i
CCOc1ccc(S(=O)(=O)N2CCOCC2)cc1NC(=O)CSC(=S)N1CCCC1	-1%	-7%	?	3%	-2%	i
O=c1cc(-c2ccccc2)[nH]c2cc(Cl)ccc12	0.73µM*	0.52µM*	?	1.6µM*	0.58µM*	?
COc1cc(C2c3cc4c(cc3OC(NNC(N)=S)C2C)OCO4)cc(OC)c1OC (configuration not stated)	2.6µM*	1.8µM*	?	1.5µM*	?	1µM*
COC1=CC(=O)C[C@@H](C)[C@]12Oc1c(Cl)c(OC)cc(OC)c1C2=O	?	?	?	?	?	i
CC(=O)Nc1ccc2ccc3cccc4ccc1c2c34	21µM*	-1%	i	6.5µM*	3%	i
Cc1ccc(S(=O)(=O)NCC(c2ccco2)N2CCOCC2)cc1 (configuration not stated)	6%	-6%	i	6%	-3%	i
Cc1ccc(-c2noc(CCC(=O)NCC3CCCO3)n2)cc1 (configuration not stated)	12%	-14%	21µM*	0%	-23%	i
COC1=C(C)C(=O)C2=C(C1=O)C1C3CC4=C(C(=O)C(OC)=C(C)C4=O)C(CNC(=O)C(C)=O)N3C(C#N)C(C2)N1C (configuration not stated)	?	18µM*	2.3µM*	?	0.082µM*	0.1µM*
COc1ccc(CN2CC(=O)N(c3ccc(C)cc3)C2=S)cc1OC	3%	-6%	i	2%	-8%	i
Cc1nc(N2N=C3/C(=C/c4ccc(F)cc4)CCCC3C2c2ccc(F)cc2)sc1C(=O)N(C)C (configuration not stated)	?	4%	21µM*	29%	-1%	?
Cn1nc(C(C)(C)C)cc1C(=O)N1CCCCC1c1cc(C(=O)NCc2ccc(F)cc2)no1 (configuration not stated)	.	-24%	4.1µM*	.	?	?
NC(=O)c1nsc(C(=O)N(Cc2ccco2)C(C(=O)NCc2ccc(F)cc2)c2ccc(O)cc2)c1N (configuration not stated)	-2%	-15%	i	13%	1%	i
CCOC(=O)N1CCC(=NNc2nc3ccccc3s2)CC1	?	-9%	i	?	-2%	i
